Laboratory results published in the supplement of paper PMC9262897, “Low-cost anti-mycobacterial drug discovery using engineered E. coli” (Nature Communications, 2022).
Structures can show the parent of a compound that is named as a salt. ± gives the standard deviation of the averaged measurements.

System: E. coli TESEC Mtb Alr
Test: growth (OD600 after 10 h); higher = more growth (less inhibition)
Conditions: compound 0.1 mM
Description: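 TESEC Mtb Alr E. coli, or the Alr+ wild-type control, in 384-well plates with Prestwick library compounds at 0.1 mM and 1% DMSO, across arabinose induction levels of 1E3 to 1E7 nM. Growth is read as OD600 after 10 h at 37 °C in triplicate biological replicates.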

[1] = arabinose 1000 nM, raw OD600 reference: median of DMSO wells 0.294, cell-free background 0.041
[2] = arabinose 10000 nM, raw OD600 reference: median of DMSO wells 0.264, cell-free background 0.041
[3] = arabinose 100000 nM, raw OD600 reference: median of DMSO wells 0.201, cell-free background 0.041
[4] = arabinose 1000000 nM, raw OD600 reference: median of DMSO wells 0.193, cell-free background 0.041
[5] = arabinose 10000000 nM, raw OD600 reference: median of DMSO wells 0.146, cell-free background 0.041

## CC(C)(C)NCC(O)COc1cccc2c1CCC(=O)N2 (stereo not given) [Carteolol hydrochloride]
[1]
  growth: 0.285 ± 0.02
[2]
  growth: 0.2521 ± 0.002
[3]
  growth: 0.197 ± 0.043
[4]
  growth: 0.181 ± 0.0071
[5]
  growth: 0.143 ± 0.0038

## NC12CC3CC(CC(C3)C1)C2 [Adamantamine fumarate]
[1]
  growth: 0.299 ± 0.0054
[2]
  growth: 0.271 ± 0.005
[3]
  growth: 0.248 ± 0.034
[4]
  growth: 0.209 ± 0.014
[5]
  growth: 0.145 ± 0.0061

## Clc1ccc(Cn2c(CN3CCCC3)nc3ccccc32)cc1 [Clemizole hydrochloride]
[1]
  growth: 0.0807 ± 0.029
[2]
  growth: 0.0496 ± 0.00062
[3]
  growth: 0.106 ± 0.049
[4]
  growth: 0.0465 ± 0.0005
[5]
  growth: 0.06017 ± 0.00057

## O=C(Cn1ccnc1[N+](=O)[O-])NCCO [Etanidazole]
[1]
  growth: 0.306 ± 0.015
[2]
  growth: 0.258 ± 0.0028
[3]
  growth: 0.213 ± 0.0053
[4]
  growth: 0.178 ± 0.0091
[5]
  growth: 0.138 ± 0.0056

## Clc1ccc(CSC(Cn2ccnc2)c2ccc(Cl)cc2Cl)cc1 (stereo not given) [Sulconazole nitrate]
[1]
  growth: 0.0534 ± 0.0013
[2]
  growth: 0.0668 ± 0.0017
[3]
  growth: 0.0542 ± 0.00071
[4]
  growth: 0.0669 ± 0.0011
[5]
  growth: 0.0556 ± 0.0041

## CC(=O)OCC(=O)[C@@]1(O)CC[C@H]2[C@@H]3CCC4=CC(=O)C=C[C@]4(C)[C@@]3(F)[C@@H](O)C[C@@]21C [Isoflupredone acetate]
[1]
  growth: 0.266 ± 0.019
[2]
  growth: 0.22 ± 0.0097
[3]
  growth: 0.213 ± 0.015
[4]
  growth: 0.128 ± 0.0061
[5]
  growth: 0.13 ± 0.0065

## COC(c1ccccc1)(c1ccccc1)[C@H](Oc1nc(C)cc(C)n1)C(=O)O [Ambrisentan]
[1]
  growth: 0.28 ± 0.0015
[2]
  growth: 0.285 ± 0.0062
[3]
  growth: 0.177 ± 0.024
[4]
  growth: 0.224 ± 0.0037
[5]
  growth: 0.13 ± 0.0029

## CN(C)CCc1c[nH]c2ccc(Cn3cncn3)cc12 [Rizatriptan benzoate]
[1]
  growth: 0.2899 ± 0.0026
[2]
  growth: 0.258 ± 0.00081
[3]
  growth: 0.198 ± 0.0062
[4]
  growth: 0.213 ± 0.022
[5]
  growth: 0.141 ± 0.006
